Measured values from the supplement of paper PMC6897291.
Counter-ions that a name gives are not always drawn.

Columns and labels:
RIVA [1] = experiment: growth inhibition by drug plus 177Lu-lilotomab satetraxetan (1 - RLU/untreated control) (fraction); higher = stronger inhibition; conditions: 177Lu-lilotomab satetraxetan 0.5 ug/ml
Outline: (§1)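 Growth inhibition was calculated from RealTime-Glo RLU against untreated no-drug wells. Values equal 1 − RLU/mean of 48 untreated no-drug wells per plate, read daily from day 3 after 1 h at 37°C. RIVA and U-2932 cells, with or without 18 h pretreatment by a radiolabelled anti-CD37 antibody conjugate (~600 MBq/mg; 0.5 µg/ml RIVA, 1 µg/ml U-2932), were washed and plated at 3,000 cells/well on compound-printed plates at 10/100 nM (RIVA) or 10/1,000 nM (U-2932).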

U-2932 [2] = experiment: growth inhibition by drug alone (1 - RLU/untreated control) (fraction); higher = stronger inhibition; conditions: 177Lu-lilotomab satetraxetan 0 ug/ml
Outline: as §1

RIVA [3] = experiment: as above; conditions: 177Lu-lilotomab satetraxetan 0 ug/ml
Outline: as §1

U-2932 [4] = experiment: growth inhibition by drug plus 177Lu-lilotomab satetraxetan (1 - RLU/untreated control) (fraction); higher = stronger inhibition; conditions: 177Lu-lilotomab satetraxetan 1 ug/ml
Outline: as §1

SMILES | growth inhibition by drug plus 177Lu-lilotomab satetraxetan (RIVA [1]; 100 nM, time (day): 5) | growth inhibition by drug plus 177Lu-lilotomab satetraxetan (RIVA [1]; 100 nM, time (day): 6) | growth inhibition by drug alone (U-2932 [2]; 10 nM, time (day): 3) | growth inhibition by drug alone (U-2932 [2]; 10 nM, time (day): 4) | growth inhibition by drug alone (U-2932 [2]; 10 nM, time (day): 5) | growth inhibition by drug alone (U-2932 [2]; 10 nM, time (day): 6) | growth inhibition by drug alone (U-2932 [2]; 1000 nM, time (day): 3) | growth inhibition by drug alone (U-2932 [2]; 1000 nM, time (day): 4) | growth inhibition by drug alone (U-2932 [2]; 1000 nM, time (day): 5) | growth inhibition by drug alone (U-2932 [2]; 1000 nM, time (day): 6) | growth inhibition by drug alone (RIVA [3]; 10 nM, time (day): 3) | growth inhibition by drug alone (RIVA [3]; 10 nM, time (day): 4) | growth inhibition by drug alone (RIVA [3]; 10 nM, time (day): 5) | growth inhibition by drug alone (RIVA [3]; 10 nM, time (day): 6) | growth inhibition by drug alone (RIVA [3]; 100 nM, time (day): 3) | growth inhibition by drug alone (RIVA [3]; 100 nM, time (day): 4) | growth inhibition by drug alone (RIVA [3]; 100 nM, time (day): 5) | growth inhibition by drug alone (RIVA [3]; 100 nM, time (day): 6) | growth inhibition by drug plus 177Lu-lilotomab satetraxetan (U-2932 [4]; 10 nM, time (day): 3) | growth inhibition by drug plus 177Lu-lilotomab satetraxetan (U-2932 [4]; 10 nM, time (day): 4) | growth inhibition by drug plus 177Lu-lilotomab satetraxetan (U-2932 [4]; 10 nM, time (day): 5) | growth inhibition by drug plus 177Lu-lilotomab satetraxetan (U-2932 [4]; 10 nM, time (day): 6) | growth inhibition by drug plus 177Lu-lilotomab satetraxetan (U-2932 [4]; 1000 nM, time (day): 3) | growth inhibition by drug plus 177Lu-lilotomab satetraxetan (U-2932 [4]; 1000 nM, time (day): 4) | growth inhibition by drug plus 177Lu-lilotomab satetraxetan (U-2932 [4]; 1000 nM, time (day): 5) | growth inhibition by drug plus 177Lu-lilotomab satetraxetan (U-2932 [4]; 1000 nM, time (day): 6) | growth inhibition by drug plus 177Lu-lilotomab satetraxetan (RIVA [1]; 10 nM, time (day): 3) | growth inhibition by drug plus 177Lu-lilotomab satetraxetan (RIVA [1]; 10 nM, time (day): 4) | growth inhibition by drug plus 177Lu-lilotomab satetraxetan (RIVA [1]; 10 nM, time (day): 5) | growth inhibition by drug plus 177Lu-lilotomab satetraxetan (RIVA [1]; 10 nM, time (day): 6) | growth inhibition by drug plus 177Lu-lilotomab satetraxetan (RIVA [1]; 100 nM, time (day): 3) | growth inhibition by drug plus 177Lu-lilotomab satetraxetan (RIVA [1]; 100 nM, time (day): 4)
CN(c1ncccc1CNc1nc(Nc2ccc3c(c2)CC(=O)N3)ncc1C(F)(F)F)S(C)(=O)=O | 0.566 | 0.569 |  |  |  |  |  |  |  |  |  |  |  |  |  |  |  |  |  |  |  |  |  |  |  |  |  |  |  |  |  | 
CNC(=O)c1cc(Oc2ccc(NC(=O)Nc3ccc(Cl)c(C(F)(F)F)c3)cc2)ccn1 [Sorafenib (Nexavar)] | 0.594 | 0.583 | 0.065 | 0.061 | 0.0056 | -0.0896 | 0.0548 | 0.172 | 0.16 | 0.0821 | -0.0351 | -0.0584 | -0.0811 | -0.269 | -0.171 | -0.0734 | -0.0752 | -0.125 | -0.0368 | -0.00107 | -0.00478 | 0.0413 | -0.000329 | 0.177 | 0.189 | 0.145 | 0.328 | 0.487 | 0.498 | 0.507 | 0.415 | 0.561
C[C@]12CC[C@@H]3c4ccc(O)cc4C[C@@H](CCCCCCCCC[S+]([O-])CCCC(F)(F)C(F)(F)F)[C@H]3[C@@H]1CC[C@@H]2O (some centres undefined) |  |  | 0.0173 | -0.00253 | -0.129 | -0.212 | -0.176 | -0.0393 | -0.0718 | -0.153 | -0.00571 | -0.0298 | -0.0782 | -0.352 | -0.0427 | -0.0179 | -0.055 | -0.154 | -0.00503 | 0.0303 | 0.0351 | 0.137 | -0.274 | -0.0121 | 0.0312 | 0.0757 |  |  |  |  |  | 
C=CC(=O)N1CCC[C@@H](n2nc(-c3ccc(Oc4ccccc4)cc3)c3c(N)ncnc32)C1 |  |  | 0.341 | 0.519 | 0.583 | 0.634 | 0.502 | 0.623 | 0.729 | 0.832 | 0.676 | 0.716 | 0.705 | 0.642 | 0.897 | 0.908 | 0.915 | 0.923 | 0.46 | 0.56 | 0.568 | 0.6 | 0.639 | 0.723 | 0.791 | 0.845 |  |  |  |  |  | 
CC(=O)Nc1cccc(-n2c(=O)n(C3CC3)c(=O)c3c(Nc4ccc(I)cc4F)n(C)c(=O)c(C)c32)c1 |  |  | 0.103 | 0.0992 | 0.0497 | 0.109 | 0.311 | 0.328 | 0.215 | 0.243 | 0.0319 | 0.00936 | -0.0739 | -0.235 | 0.213 | 0.171 | 0.0872 | -0.0469 | 0.124 | 0.133 | 0.11 | 0.234 | 0.319 | 0.326 | 0.258 | 0.328 |  |  |  |  |  | 
CNNCc1ccc(C(=O)NC(C)C)cc1 [Procarbazine hydrochloride (Matulane)] |  |  | 0.123 | 0.0702 | -0.0853 | -0.113 | 0.0616 | 0.0673 | 0.00725 | -0.144 | 0.0732 | 0.0412 | 0.0155 | -0.0516 | -0.184 | -0.167 | -0.142 | -0.189 | 0.0466 | 0.103 | 0.15 | 0.195 | 0.0453 | 0.108 | 0.126 | 0.177 |  |  |  |  |  | 
O=C(Cc1ccc(-c2ccc(OCCN3CCOCC3)cc2)cn1)NCc1ccccc1 |  |  | 0.144 | 0.134 | 0.0891 | 0.0449 | 0.964 | 0.971 | 0.975 | 0.978 | 0.0653 | 0.0193 | -0.0159 | -0.201 | 0.766 | 0.708 | 0.676 | 0.605 | 0.0847 | 0.112 | 0.111 | 0.18 | 0.968 | 0.977 | 0.981 | 0.983 |  |  |  |  |  | 
Cc1ccc([C@@H]2O[C@H](CO)[C@@H](O)[C@H](O)[C@H]2O)cc1Cc1ccc(-c2ccc(F)cc2)s1 [Canagliflozin] |  |  | -0.0178 | -0.0268 | -0.0429 | 0.0177 | -0.0399 | 0.00599 | -0.0361 | -0.0715 | -0.0859 | -0.106 | -0.126 | -0.215 | 0.00364 | -0.0271 | -0.0583 | -0.103 | 0.00296 | 0.0208 | 0.0301 | 0.162 | -0.0686 | 0.0117 | 0.0289 | 0.0944 |  |  |  |  |  | 
COc1ccc(-c2oc3cc(OC)ccc3c2C(=O)c2ccc(C#N)cc2)cc1 |  |  | 0.084 | 0.0751 | 0.0436 | -0.022 | -0.0181 | 0.0261 | -0.052 | -0.253 | -0.046 | -0.0513 | -0.124 | -0.374 | -0.0825 | -0.0731 | -0.0858 | -0.201 | -0.0286 | -0.00458 | 0.0392 | 0.0337 | -0.0968 | 0.0212 | 0.0134 | 0.0408 |  |  |  |  |  | 
Cc1ccc(NC(=O)c2ccc(CN3CC[C@H](N(C)C)C3)c(C(F)(F)F)c2)cc1Nc1nccc(-c2cncnc2)n1 [Bafetinib (INNO-406)] | 0.513 | 0.535 | 0.0934 | 0.0624 | -0.0124 | 0.0553 | 0.0275 | -0.0147 | -0.073 | 0.062 | 0.236 | 0.204 | 0.191 | 0.188 | -0.279 | -0.213 | -0.225 | -0.275 | 0.0136 | 0.0566 | 0.138 | 0.239 | 0.00697 | 0.00776 | 0.0531 | 0.226 | 0.594 | 0.623 | 0.652 | 0.658 | 0.392 | 0.503
